# From PubChem BioAssay (NCATS)
# Inconclusive results are not listed. Active and inactive are the calls of the source. Calls follow the shape of the dose curve; as a rule, active = well fitted inhibition curve with a large enough effect; inconclusive = small, poorly fitted or top-dose-only effect; inactive = flat fitted curve, though single readings scatter.
# Assay: BET inhibitor-based combinations targeting novel dependencies in MECOM-rearranged (r) AML: AML-194 cell line (AID 2202237; also: nearly all actives have a fitted effect of over 40% in size;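 as to viability (% of control): plate controls were vehicle wells for no effect and wells without cells for full effect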)
# Conditions: AML-194 (MECOM-r AML) viability, CellTiter-Glo, 48 h; series mostly up to 46 µM; viability (% of control): at the top concentration
# Source text: Ecotropic viral insertion site 1 (EVI1) is located on chromosome 3q26.2 as part of the MECOM (MDS and EVI1 complex) locus. Under normal hematopoiesis, EVI1 is a regulator of hematopoietic stem cell maintenance and self-renewal and EVI1 levels decrease as the cells differentiate. In approximately 5-10% of de novo acute myeloid leukemia (AML) EVI1 is aberrantly expressed, including Chromosomal inv(3)(q21;q26.2) or t(3;3)(q21;q26.2) alterations (MECOM-r) that account for about 50% of AML with EVI1 overexpression 31. AMLs with high levels of EVI1 have a poor prognosis and an overall survival time averaging between 10-14 months. EVI1 overexpression confers resistance in leukemia cells, highlighting the need to develop new targeted therapies for EVI1 overexpressing AMLs.
# Here, we performed an unbiased chemical drug screening by evaluating the single agent activity of a collection of 2,480 oncology-focused, approved and investigational drugs (NCATS Mechanism Interrogation Plates, MIPE v5.0) against a panel of seven AML cell lines. These included four MECOM-r cell-lines (AML-191, AML-194, UCSD-AML1 and HNT-34) and three non-MECOM-r AMLs (MV4-11, OCI-AML3 and SET-2). Exploiting the mechanistic redundancy built in the library, we identified target-level sensitivities in MECOM-r AML cells and relative activity as compared to other AML subtypes.
# A collection of 2480 mechanistically annotated dugs (MIPE v5.0) was used to screen four 3q26.2 rearranged AML cell lines and three non-3q26.2 rearranged AML cell lines. This library purposely exploits redundancy by including multiple inhibitors of key onco-targets, while simultaneously encompassing mechanistic diversity, targeting more than 800 distinct mechanisms of action. Briefly, cells were seeded in 5 uL of growth media using a Multidrop Combi dispenser into 1536 well white polystyrene tissue culture treated plates (Corning) at a density of 500cells/well. For each cell-line, for each of the 2480 drugs in MIPE v5.0 library, an 11-point dose curve was generated via a 1536 pin-tool. Plates were incubated for 48 hr at standard incubator conditions, covered by a stainless steel gasketed lid to prevent evaporation. Cell viability was determined by luminescence based, Cell Titer Glo assay (Promega). In detail, 3 uL of Cell Titer Glo were added to each well and plates were incubated at room temperature for 15 min with a stainless-steel lid in place. Luminescence readings were taken using a Viewlux (PerkinElmer) with a 2 s exposure time per plate. Compound dose-response curves were normalized to DMSO and empty well controls on each plate. Quantitative drug activity data from dose-response curves was determined utilizing area Under the Curve (AUC) and Z-transformed AUC (Z-AUC, a mean-centering transformation applied to each individual cell-line screened).
# Potency is read from the fitted curve at half-maximal effect.
SMILES,viability (% of control),Potency
N#CC(O[C@@H]1O[C@H](CO[C@@H]2O[C@H](CO)[C@@H](O)[C@H](O)[C@H]2O)[C@@H](O)[C@H](O)[C@H]1O)c1ccccc1 (stereo not given in full),96.8% (inactive),–
C[C@]12CC[C@@H]3[C@@H](CCC4=CC(=O)CC[C@@H]43)[C@@H]1CC[C@@H]2OC(=O)CCc1ccccc1,102% (inactive),–
C[C@]12CC[C@@H]3c4ccc(OC(=O)N(CCCl)CCCl)cc4CC[C@H]3[C@@H]1CC[C@@H]2OP(=O)(O)O,104% (inactive),–
Cc1cc(SCc2sc(-c3ccc(C(F)(F)F)c(F)c3)nc2C)ccc1OCC(=O)O,90% (inactive),–
Cn1c(CCCC(=O)O)nc2cc(N(CCCl)CCCl)ccc21,–,20900 nM (active)
Cc1ccccc1-n1c(Cn2cnc3c(N)ncnc32)nc2cccc(C)c2c1=O,106% (inactive),–
CC[C@H]1/C=C\C=C/C[C@@H](C)[C@H](O)[C@@](C)(O)C(=O)[C@@H](C)[C@H](O)[C@@H](C)C(=O)[C@@H](C)[C@H](O)[C@@H](C)/C=C\C(=O)O[C@@H]2[C@H](C)[C@H](CC1)O[C@]1(CC[C@H](C)[C@H](C[C@@H](C)O)O1)[C@H]2C,–,2950 nM (active)
Cn1c(/C=C/CO)c(CO)c2c1C(=O)C=C(N1CC1)C2=O,114% (inactive),–
COC1(CS(=O)c2ccccc2)CCN(CCc2c[nH]c3ccc(F)cc23)CC1 (stereo not given),95.3% (inactive),–
O=C(O)C1=CCCN(CCOC(c2ccc(C(F)(F)F)cc2)c2ccc(C(F)(F)F)cc2)C1,92.7% (inactive),–
COC(=O)[C@]12CCC(C)(C)C[C@H]1[C@H]1C(=O)C=C3[C@@]4(C)C=C(C#N)C(=O)C(C)(C)[C@@H]4CC[C@@]3(C)[C@]1(C)CC2,–,2630 nM (active)
CC(C)C[C@H](CN)CC(=O)O,113% (inactive),–
O=C1C=CC[C@@H]2[C@H]3CCCN4CCC[C@@H](CN12)[C@@H]34,86% (inactive),–
C[C@@H](C1CC[C@@]2(O)C3=CC(=O)[C@@H]4C[C@@H](O)[C@@H](O)C[C@]4(C)[C@H]3CC[C@]12C)[C@H](O)CCC(C)(C)O (stereo not given in full),104% (inactive),–
CN1C(=O)[C@@H](NC(=O)[C@H](CCC(F)(F)F)[C@H](CCC(F)(F)F)C(N)=O)N=C(c2ccccc2)c2ccccc21,118% (inactive),–
C[C@]12CC[C@H]3[C@@H](CCC4=CC(=O)CC[C@@]43C)[C@H]1CC[C@H]2OC(=O)CCC1CCCC1,106% (inactive),–
O=P1(NCCCl)OCCCN1CCCl (stereo not given),109% (inactive),–
CN1C(=O)COc2c(C(=O)NC3CN4CCC3CC4)cc(Cl)cc21 (stereo not given),114% (inactive),–
COC1=C[C@@H]2[C@@H]3Cc4ccc(OC)c(O)c4[C@]2(CCN3C)CC1=O,101% (inactive),–
C[C@@H]1O[C@@H](O[C@H]2C[C@@H](O)[C@]3(CO)[C@H]4[C@H](O)C[C@]5(C)[C@@H](C6=CC(=O)OC6)CC[C@]5(O)[C@@H]4CC[C@]3(O)C2)[C@H](O)[C@H](O)[C@H]1O,–,46.8 nM (active)

SMILES,viability (% of control),Potency
C#CCN(C)[C@H](C)Cc1ccccc1,100% (inactive),–
Cc1[nH]nc2ccc(-c3cncc(OC[C@@H](N)Cc4c[nH]c5ccccc45)c3)cc12,–,934 nM (active)
O=C(O)CNC(=O)c1c(O)c2ccccc2n(Cc2ccccc2)c1=O,106% (inactive),–
CC(=O)O[C@@]12CO[C@@H]1C[C@H](O)[C@@]1(C)C(=O)[C@H](O)C3=C(C)[C@@H](O)C[C@@](O)([C@@H](OC(=O)c4ccccc4)[C@H]21)C3(C)C,–,23500 nM (active)
CCNC(=O)CC1N=C(c2ccc(Cl)cc2)c2cc(OC)ccc2-n2c(C)nnc21 (stereo not given),72.4% (inactive),–
C[C@@H]1CC[C@H]2[C@@H](C)C(=O)O[C@@H]3O[C@@]4(C)CC[C@@H]1[C@]32OO4,96.3% (inactive),–
O=C(Oc1ccc([N+](=O)[O-])cc1)N1CCC(C(O)(c2ccc3c(c2)OCO3)c2ccc3c(c2)OCO3)CC1,106% (inactive),–
COc1ccc(C(=O)c2c(C)n(CCN3CCOCC3)c3cc(I)ccc23)cc1,–,9340 nM (active)
COc1ccc(C(=O)N2CCCC2=O)cc1,120% (inactive),–
O=P1(N(CCCl)CCCl)NCCCO1 (stereo not given),111% (inactive),–
COc1cc(C)[nH]c(=O)c1CNC(=O)c1c(C)n([C@H](C)C2CCOCC2)c2ccccc12,118% (inactive),–
CCc1c(C(=O)C(N)=O)c2c(OCC(=O)O)cccc2n1Cc1ccccc1,111% (inactive),–
COc1cccc2c1C(=O)c1c(O)c3c(c(O)c1C2=O)C[C@@](O)(C(=O)CO)CC3OC1CC(N2CCOC(OC)C2)C(O)C(C)O1 (stereo not given in full),–,4.2 nM (active)
C/C(=C\c1csc(C)n1)[C@@H]1C[C@@H]2O[C@]2(C)CCC[C@H](C)[C@H](O)[C@@H](C)C(=O)C(C)(C)[C@@H](O)CC(=O)O1,–,11.8 nM (active)
CO[C@H]1CCC(O[C@H]2C[C@H]([C@]3(C)CC[C@]4(C[C@H](O)[C@@H](C)[C@@H]([C@@H](C)/C=C(\C)C(=O)[C@H](C)C[C@H](C)C(=O)O)O4)O3)O[C@]3(O[C@@H]([C@H]4O[C@@](O)(CO)[C@H](C)C[C@@H]4C)C[C@@H]3C)[C@@H]2C)O[C@@H]1C (stereo not given in full),–,263 nM (active)
C=C(C)[C@H]1Cc2c(ccc3c2O[C@@H]2COc4cc(OC)c(OC)cc4[C@@H]2C3=O)O1,–,934 nM (active)
CNC(=O)c1ccc(N2C(=S)N(c3ccc(C#N)c(C(F)(F)F)c3)C(=O)C23CCC3)cc1F,96.2% (inactive),–
CC(C)c1cccc(C(C)C)c1O,117% (inactive),–
C[C@]12Cc3cn[nH]c3C[C@@H]1CC[C@@H]1[C@@H]2CC[C@@]2(C)[C@H]1CC[C@]2(C)O,106% (inactive),–
C/C(O)=C(\C#N)C(=O)Nc1cc(Br)ccc1Br,100% (inactive),–
